# TDP1 cell CPT: qHTS for Inhibitors of human tyrosyl-DNA phosphodiesterase 1 (TDP1): qHTS in cells in presence of CPT. chicken DT40 Tdp1-/-;hTDP1 cells + 20 nM CPT, ATP luminescence, 48 h. Potency, µM (doses to about 46.2 µM), inactives show at the top dose activity change, negative = growth inhibition, actives largely listed as inhibitors. 12% of 420,000 active. AID 686979, 2013; also: potency is read from the fitted curve at half-maximal effect; nearly all actives have a fitted effect of over 55% in size
#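 Chicken DT40 Tdp1-/- cells stably complemented with human TDP1 were seeded at 400 cells/well in medium containing 20 nM camptothecin, exposed to pin-transferred compounds, and grown at 37 °C for at least 48 hr. Viability was read as ATP luminescence.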
# IL1B secr inh: qHTS for Inhibitors of Inflammasome Signaling: IL-1-beta AlphaLISA Primary Screen. 4.7% of 360,000 active. THP-1 LPS/ATP IL-1B secretion, AlphaLISA, 16 h; hits give low values. activity change, % at 57.5 µM; in the data active = activity change below about -50%; inconclusive = mostly about -30% to -49%
#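 Secreted IL-1B measured by AlphaLISA bead assay after 16 h compound exposure of THP-1 cells; compounds (final up to 57.5 uM) added 1 h before LPS (250 ng/mL) and ATP (1.25 mM) stimulation; lower signal means less secretion.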
# HT1080NT lethal: qHTS for induction of synthetic lethality in tumor cells producing 2HG: qHTS for the HT-1080-NT fibrosarcoma cell line | 1.6% of 360,000 active | AID 686970, 2013 | HT-1080-NT fibrosarcoma viability, CellTiter-Glo ATP luminescence, 48 h | Potency, µM (doses to about 46.1 µM), for inactives: top-dose activity, negative = less viability, usual class: cytotoxic;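 also: NT is the 2HG producing partner of a matched IDH1 knockdown line; potency is read from the fitted curve at half-maximal effect; 0% = DMSO-treated cells and -100% = media-only wells without cells; nearly all actives have a fitted effect of over 55% in size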
#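 Compounds were tested in concentration-response format on HT-1080-NT cells for 48 hours at 37 degrees C. Cell viability came from CellTiter-Glo luminescence; curves were classified by r2, response magnitude and activity.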
# HT1080 IDH1KD tx: qHTS for induction of synthetic lethality in tumor cells producing 2HG: qHTS for the HT-1080-IDH1KD cell line; HT-1080 IDH1 knockdown viability, ATP luminescence, 48 h; Potency, µM (highest dose often 46.1 µM), for the others: top-dose activity, negative = toxicity, actives largely listed as cytotoxic; 2% of 360,000 active; AID 686971, 2013;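 also: potency is read from the fitted curve at half-maximal effect; 0% = DMSO wells and -100% = cell-free medium wells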
#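 CellTiter-Glo luminescence after 48 h compound exposure at 37 degrees C of IDH1-knockdown HT-1080 cells in 5% FBS RPMI. %Activity scaled between DMSO wells and cell-free media wells, with curves fitted and assigned curve classes.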
# DT40 TDP1 no CPT: qHTS for Inhibitors of human tyrosyl-DNA phosphodiesterase 1 (TDP1): qHTS in cells in absence of CPT. DT40 Tdp1-/- hTDP1 cells, no CPT, ATP luminescence, 48 h. Potency, µM (top dose mostly 46.2 µM), without a hit: at the highest dose activity change, negative = growth inhibition, hits mostly inhibitors. AID 686978, 2013. 15% of 420,000 active; also: potency is read from the fitted curve at half-maximal effect; nearly all actives have a fitted effect of over 55% in size
#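 No-CPT arm: Tdp1-/-;hTDP1 DT40 cells (400/well) plus compounds, incubated ≥48 hr at 37 °C. Readout CellTiter-Glo luminescence.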
# ELG1 DNA repair: qHTS screen for small molecules that inhibit ELG1-dependent DNA repair in human embryonic kidney (HEK293T) cells expressing luciferase-tagged ELG1; HEK293T ELG1-luciferase reporter, luminescence, 16 h; DNA damage induced by 5-fluorouridine; Potency, µM (top dose mostly 46.1 µM), for the others: top-dose activity change, negative = inhibition, hits mostly inhibitors; 2.3% of 330,000 active; AID 504467, 2011; also: potency is read from the fitted curve at half-maximal effect; nearly all actives have a fitted effect of over 55% in size
#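 Luminescence from the luciferase reporter, measured 30 min after ONE-Glo reagent at room temperature, was the read-out. Beforehand, 2,000 cells per well were exposed for 16 hr at 37 °C to 5-fluorouridine together with compound or vehicle.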
# An asterisk follows results filed as active; ? = inconclusive; · = not tested or not shown. A selection: hits, their analogues and other compounds. The true share with any hit is near 19%. Unless noted, calls follow the shape of the dose curve; as a rule, active = well fitted curve in the direction sought with a large enough effect; inconclusive = small, poorly fitted or top-dose-only effect, or another doubt; inactive = no such curve, though single readings can be large; an effect the other way counts as inactive or inconclusive. Unless noted, % is scaled to controls: 0 for no effect and ±100 for the full control effect.
SMILES,TDP1 cell CPT,IL1B secr inh,HT1080NT lethal,HT1080 IDH1KD tx,DT40 TDP1 no CPT,ELG1 DNA repair
Cc1nc2cc(C(F)(F)F)ccc2n1C1CCN(Cc2nnnn2Cc2cccs2)CC1,16µM*,?,-12%,-23%,16µM*,-12%
Cn1c(=O)c2c(nc(N/N=C/c3c(O)n(C4CCCCC4)c(=S)[nH]c3=O)n2C)n(C)c1=O,?,59,-18%,-20%,?,?
Cc1ccc(S(=O)(=O)c2nc(-c3ccccc3Cl)oc2N(C)C2CCN(C)CC2)cc1,?,0,?,?,?,-7%
C[C@@H]1CN([C@H](C)CO)C(=O)c2c(c3ccccc3n2C)-c2ccccc2CO[C@H]1CN(C)C(=O)Cc1ccccc1,23µM*,-5,0%,0%,13µM*,·
COc1ccc2c(c1OC)C(=O)OC2c1c(O)n(Cc2ccc(F)cc2)c(=O)[nH]c1=O (configuration not stated),?,0,-4%,-1%,3%,8%
COC(=O)C1=C(c2ccc(F)cc2OCc2ccccc2)C[C@@H]2CC[C@H]1N2C(=O)NC1Cc2ccccc2C1,?,-20,-9%,-13%,26µM*,-10%
COc1ccc(CCC(=O)N2C[C@H]3C[C@@H](C2)c2cccc(=O)n2C3)cc1,-2%,11,1%,7%,-7%,-12%
COC(=O)C1=C(c2ccc(-c3ccccc3)c(F)c2)C[C@@H]2CC[C@H]1N2C(=O)N1CCCCC1,2.3µM*,-12,?,21µM*,1.3µM*,0%
Brc1ccc2[nH]cc(C=NN3CCCCCC3)c2c1,23µM*,7,4%,11%,13µM*,·
CC(Cc1ccccc1)/[N+]([O-])=C\c1ccc(C(F)(F)F)cc1 (configuration not stated),?,0,21%,-10%,?,?
COc1ccc(COC(=O)CCNC(=O)c2ccc(Cl)cc2)cc1,9%,6,-2%,3%,3%,?
O=C(NCc1cccnc1)C1CCN(S(=O)(=O)c2cc([N+](=O)[O-])ccc2Cl)CC1,?,8,0%,-15%,18µM*,2%
COc1cccc(-n2c(-c3ccoc3)nc3ccccc3c2=O)c1,?,3,5%,1%,?,?
COC(=O)C1=C(c2ccc(F)cc2OCc2ccccc2)C[C@@H]2CC[C@H]1N2C(=O)NCCCc1ccccc1,26µM*,-11,-12%,-1%,?,?
COC(=O)C1=C(c2ccc(F)cc2OCc2ccccc2)C[C@@H]2CC[C@H]1N2C(=O)NCc1ccccc1C(F)(F)F,?,-23,1%,4%,?,5%
COc1ccc(C(c2nnnn2-c2ccc3c(c2)OCCO3)N2CCC3(CC2)C(=O)NCN3c2ccccc2)cc1 (configuration not stated),?,-5,-28%,?,26µM*,·
CN1C(=O)CCC2(C)C1=CCC1C2CCC2(C)C1CCC2(C)O (configuration not stated),-23%,3,1%,1%,-21%,·
CCN(CCO)c1ccc(N=Cc2c(O)n(C)c(=S)[nH]c2=O)cc1,12µM*,8,19%,-10%,10µM*,?
CNC(=O)Nc1ccc(C(=O)N/N=C\C23CC[C@@H](O)CC2(O)CC[C@@H]2[C@@H]3CCC3(C)C(C4=CC(=O)OC4)CCC23O)cc1 (some centres not stated),-11%,30,?,?,22%,-13%
